# Experimental data taken from ChEMBL document CHEMBL1961873, “Compounds: GSK PKIS; Assays: Nanosyn kinase panel” (2012).
# Key:
# [1] = target: Ribosomal protein S6 kinase alpha-6 (Homo sapiens) (UniProt Q9UK32); conditions: at 1 µM;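 also: each value is a mean inhibition of RSK4 from a GSK PKIS panel screen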
# [2] = target: T1, Serine/threonine-protein kinase Sgk1 (Homo sapiens) (UniProt O00141); conditions: at 0.1 µM
# T1 sequence (whole entry): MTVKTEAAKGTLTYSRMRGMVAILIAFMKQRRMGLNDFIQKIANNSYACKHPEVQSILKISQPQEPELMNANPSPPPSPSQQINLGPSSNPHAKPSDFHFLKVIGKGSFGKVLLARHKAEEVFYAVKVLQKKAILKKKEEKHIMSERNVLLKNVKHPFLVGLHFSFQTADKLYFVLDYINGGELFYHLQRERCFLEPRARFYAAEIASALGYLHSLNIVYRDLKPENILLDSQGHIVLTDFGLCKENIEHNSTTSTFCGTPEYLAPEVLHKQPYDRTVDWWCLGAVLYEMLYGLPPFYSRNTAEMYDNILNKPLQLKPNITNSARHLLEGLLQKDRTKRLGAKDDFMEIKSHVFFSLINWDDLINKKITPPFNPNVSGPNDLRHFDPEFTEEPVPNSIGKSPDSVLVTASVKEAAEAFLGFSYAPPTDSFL
# [3] = target: T1, Serine/threonine-protein kinase Sgk1 (Homo sapiens); conditions: at 1 µM
# [4] = target: T2, Serine/threonine-protein kinase Sgk2 (Homo sapiens) (UniProt Q9HBY8); conditions: at 0.1 µM
# T2 sequence (whole entry): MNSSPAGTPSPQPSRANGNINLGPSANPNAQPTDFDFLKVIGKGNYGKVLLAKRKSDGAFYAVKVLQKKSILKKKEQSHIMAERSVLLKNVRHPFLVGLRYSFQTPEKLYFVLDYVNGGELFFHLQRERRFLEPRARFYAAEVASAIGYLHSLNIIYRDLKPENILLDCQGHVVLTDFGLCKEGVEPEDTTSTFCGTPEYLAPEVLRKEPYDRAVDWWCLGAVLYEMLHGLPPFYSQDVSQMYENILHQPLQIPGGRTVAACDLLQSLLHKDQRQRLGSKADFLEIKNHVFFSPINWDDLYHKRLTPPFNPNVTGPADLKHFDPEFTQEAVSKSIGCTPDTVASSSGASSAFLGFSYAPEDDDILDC
# [5] = target: T2, Serine/threonine-protein kinase Sgk2 (Homo sapiens); conditions: at 1 µM
# [6] = target: T3, Serine/threonine-protein kinase Sgk3 (Homo sapiens) (UniProt Q96BR1); conditions: at 0.1 µM
# T3 sequence (whole entry): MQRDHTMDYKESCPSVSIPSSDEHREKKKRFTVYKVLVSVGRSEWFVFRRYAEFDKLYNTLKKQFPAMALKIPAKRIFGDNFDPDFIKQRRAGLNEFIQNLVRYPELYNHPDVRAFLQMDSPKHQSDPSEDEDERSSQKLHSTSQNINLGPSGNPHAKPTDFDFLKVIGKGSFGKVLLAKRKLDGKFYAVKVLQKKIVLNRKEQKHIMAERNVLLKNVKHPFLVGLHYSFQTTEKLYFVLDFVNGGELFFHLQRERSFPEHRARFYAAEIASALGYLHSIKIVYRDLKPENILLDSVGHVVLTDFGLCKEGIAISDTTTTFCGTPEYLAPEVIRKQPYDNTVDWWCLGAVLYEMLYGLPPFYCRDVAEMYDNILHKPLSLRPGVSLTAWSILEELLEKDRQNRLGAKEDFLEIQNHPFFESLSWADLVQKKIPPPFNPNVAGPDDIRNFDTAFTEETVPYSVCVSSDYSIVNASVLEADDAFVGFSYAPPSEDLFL
# [7] = target: T3, Serine/threonine-protein kinase Sgk3 (Homo sapiens); conditions: at 1 µM
# [8] = target: 5'-AMP-activated protein kinase catalytic subunit alpha-1 (Homo sapiens) (UniProt Q13131); conditions: at 0.1 µM
# Sequence of 5'-AMP-activated protein kinase catalytic subunit alpha-1 (Homo sapiens) (Q13131 whole entry, looked up): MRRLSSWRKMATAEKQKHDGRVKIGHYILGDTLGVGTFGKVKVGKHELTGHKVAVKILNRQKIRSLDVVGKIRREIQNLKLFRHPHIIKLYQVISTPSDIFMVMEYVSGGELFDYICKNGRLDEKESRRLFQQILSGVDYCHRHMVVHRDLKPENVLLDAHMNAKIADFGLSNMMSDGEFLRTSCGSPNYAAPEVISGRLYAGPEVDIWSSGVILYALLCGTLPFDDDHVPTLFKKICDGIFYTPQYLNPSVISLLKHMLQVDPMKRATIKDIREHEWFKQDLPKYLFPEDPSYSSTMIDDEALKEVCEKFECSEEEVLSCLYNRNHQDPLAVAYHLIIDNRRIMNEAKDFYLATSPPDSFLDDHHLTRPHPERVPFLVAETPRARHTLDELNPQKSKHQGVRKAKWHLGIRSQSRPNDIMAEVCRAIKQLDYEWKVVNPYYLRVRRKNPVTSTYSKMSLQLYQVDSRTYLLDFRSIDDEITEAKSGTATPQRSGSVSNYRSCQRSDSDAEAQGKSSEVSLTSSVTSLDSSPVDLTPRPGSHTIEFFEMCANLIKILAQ
# [9] = target: 5'-AMP-activated protein kinase catalytic subunit alpha-1 (Homo sapiens) (UniProt Q13131); conditions: at 1 µM
# [10] = target: 5'-AMP-activated protein kinase catalytic subunit alpha-2 (Homo sapiens) (UniProt P54646); conditions: at 0.1 µM
# Sequence of 5'-AMP-activated protein kinase catalytic subunit alpha-2 (Homo sapiens) (P54646 whole entry, looked up): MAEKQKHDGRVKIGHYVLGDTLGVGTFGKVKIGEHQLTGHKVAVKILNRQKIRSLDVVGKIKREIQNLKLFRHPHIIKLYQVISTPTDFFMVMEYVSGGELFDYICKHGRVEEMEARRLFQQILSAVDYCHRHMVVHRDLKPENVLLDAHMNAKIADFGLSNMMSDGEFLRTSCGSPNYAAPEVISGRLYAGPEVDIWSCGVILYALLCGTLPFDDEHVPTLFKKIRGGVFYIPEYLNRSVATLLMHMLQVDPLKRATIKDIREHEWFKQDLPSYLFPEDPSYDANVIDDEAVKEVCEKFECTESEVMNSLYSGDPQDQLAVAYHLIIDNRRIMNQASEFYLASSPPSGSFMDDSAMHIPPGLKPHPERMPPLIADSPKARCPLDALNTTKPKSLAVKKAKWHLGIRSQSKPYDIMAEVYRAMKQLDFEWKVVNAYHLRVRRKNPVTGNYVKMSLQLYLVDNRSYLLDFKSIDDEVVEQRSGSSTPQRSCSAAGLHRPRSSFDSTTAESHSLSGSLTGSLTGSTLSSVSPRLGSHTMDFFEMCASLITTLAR
# [11] = target: 5'-AMP-activated protein kinase catalytic subunit alpha-2 (Homo sapiens) (UniProt P54646); conditions: at 1 µM
# [12] = target: T4, NUAK family SNF1-like kinase 1 (Homo sapiens) (UniProt O60285); conditions: at 0.1 µM
# T4 sequence (whole entry): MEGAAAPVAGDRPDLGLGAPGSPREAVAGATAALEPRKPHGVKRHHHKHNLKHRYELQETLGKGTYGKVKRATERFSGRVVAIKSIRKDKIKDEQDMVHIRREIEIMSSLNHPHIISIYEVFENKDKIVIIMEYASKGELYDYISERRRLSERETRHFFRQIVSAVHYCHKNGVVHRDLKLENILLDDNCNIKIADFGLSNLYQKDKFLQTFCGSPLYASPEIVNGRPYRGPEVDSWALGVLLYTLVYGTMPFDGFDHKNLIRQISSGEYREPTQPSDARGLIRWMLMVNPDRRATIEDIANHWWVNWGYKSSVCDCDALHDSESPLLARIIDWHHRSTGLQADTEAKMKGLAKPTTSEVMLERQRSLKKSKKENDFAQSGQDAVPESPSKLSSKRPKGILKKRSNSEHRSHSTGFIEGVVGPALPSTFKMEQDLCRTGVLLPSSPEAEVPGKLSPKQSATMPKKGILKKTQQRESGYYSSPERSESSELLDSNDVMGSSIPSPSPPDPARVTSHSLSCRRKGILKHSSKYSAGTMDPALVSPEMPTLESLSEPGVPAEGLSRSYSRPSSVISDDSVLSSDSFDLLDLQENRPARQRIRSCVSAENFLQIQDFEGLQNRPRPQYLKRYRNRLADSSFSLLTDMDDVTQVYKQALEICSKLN
# [13] = target: T4, NUAK family SNF1-like kinase 1 (Homo sapiens); conditions: at 1 µM
# [14] = target: T5, Serine/threonine-protein kinase BRSK1 (Homo sapiens) (UniProt Q8TDC3); conditions: at 0.1 µM
# T5 sequence (whole entry): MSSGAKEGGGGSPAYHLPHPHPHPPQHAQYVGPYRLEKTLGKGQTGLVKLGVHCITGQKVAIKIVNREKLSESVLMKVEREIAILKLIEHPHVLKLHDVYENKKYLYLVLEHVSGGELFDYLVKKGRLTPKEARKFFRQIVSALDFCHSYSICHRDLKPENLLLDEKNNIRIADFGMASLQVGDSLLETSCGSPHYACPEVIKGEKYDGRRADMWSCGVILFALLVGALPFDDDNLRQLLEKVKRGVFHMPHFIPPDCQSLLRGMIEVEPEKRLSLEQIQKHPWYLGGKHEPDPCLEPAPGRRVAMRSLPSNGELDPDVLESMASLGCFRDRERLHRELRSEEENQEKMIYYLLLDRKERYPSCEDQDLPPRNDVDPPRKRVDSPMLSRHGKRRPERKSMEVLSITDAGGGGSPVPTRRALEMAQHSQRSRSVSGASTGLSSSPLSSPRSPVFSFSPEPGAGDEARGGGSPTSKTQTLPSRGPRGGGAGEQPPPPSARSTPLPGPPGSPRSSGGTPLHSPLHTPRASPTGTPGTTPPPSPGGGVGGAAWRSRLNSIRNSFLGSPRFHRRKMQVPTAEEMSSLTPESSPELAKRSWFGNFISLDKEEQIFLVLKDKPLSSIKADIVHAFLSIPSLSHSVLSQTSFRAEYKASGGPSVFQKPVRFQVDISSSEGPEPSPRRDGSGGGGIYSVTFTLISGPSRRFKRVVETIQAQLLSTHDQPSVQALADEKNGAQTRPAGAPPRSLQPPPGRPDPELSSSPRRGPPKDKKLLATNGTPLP
# [15] = target: T5, Serine/threonine-protein kinase BRSK1 (Homo sapiens); conditions: at 1 µM
# [16] = target: T6, Serine/threonine-protein kinase BRSK2 (Homo sapiens) (UniProt Q8IWQ3); conditions: at 0.1 µM
# T6 sequence (whole entry): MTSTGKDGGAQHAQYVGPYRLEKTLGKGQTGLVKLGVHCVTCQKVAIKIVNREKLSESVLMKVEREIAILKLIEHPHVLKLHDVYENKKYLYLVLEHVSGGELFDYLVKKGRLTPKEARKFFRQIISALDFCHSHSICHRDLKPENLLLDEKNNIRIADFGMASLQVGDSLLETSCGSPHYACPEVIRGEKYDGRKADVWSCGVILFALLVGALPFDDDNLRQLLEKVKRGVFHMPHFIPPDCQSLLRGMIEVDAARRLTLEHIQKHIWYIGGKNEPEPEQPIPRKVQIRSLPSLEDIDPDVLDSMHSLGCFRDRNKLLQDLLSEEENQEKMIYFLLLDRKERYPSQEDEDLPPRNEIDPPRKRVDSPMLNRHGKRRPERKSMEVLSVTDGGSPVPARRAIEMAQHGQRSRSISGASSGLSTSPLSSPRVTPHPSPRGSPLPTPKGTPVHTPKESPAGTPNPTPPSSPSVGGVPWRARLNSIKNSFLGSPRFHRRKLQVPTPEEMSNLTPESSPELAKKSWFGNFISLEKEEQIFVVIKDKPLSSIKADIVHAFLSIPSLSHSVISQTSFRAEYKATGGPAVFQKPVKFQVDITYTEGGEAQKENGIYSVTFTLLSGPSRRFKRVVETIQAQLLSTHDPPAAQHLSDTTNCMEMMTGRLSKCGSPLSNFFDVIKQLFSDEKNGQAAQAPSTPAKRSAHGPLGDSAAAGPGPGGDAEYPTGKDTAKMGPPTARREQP
# [17] = target: T6, Serine/threonine-protein kinase BRSK2 (Homo sapiens); conditions: at 1 µM
# [18] = target: Calcium/calmodulin-dependent protein kinase type 1D (Homo sapiens) (UniProt Q8IU85); conditions: at 0.1 µM
# Sequence of Calcium/calmodulin-dependent protein kinase type 1D (Homo sapiens) (Q8IU85 whole entry, looked up): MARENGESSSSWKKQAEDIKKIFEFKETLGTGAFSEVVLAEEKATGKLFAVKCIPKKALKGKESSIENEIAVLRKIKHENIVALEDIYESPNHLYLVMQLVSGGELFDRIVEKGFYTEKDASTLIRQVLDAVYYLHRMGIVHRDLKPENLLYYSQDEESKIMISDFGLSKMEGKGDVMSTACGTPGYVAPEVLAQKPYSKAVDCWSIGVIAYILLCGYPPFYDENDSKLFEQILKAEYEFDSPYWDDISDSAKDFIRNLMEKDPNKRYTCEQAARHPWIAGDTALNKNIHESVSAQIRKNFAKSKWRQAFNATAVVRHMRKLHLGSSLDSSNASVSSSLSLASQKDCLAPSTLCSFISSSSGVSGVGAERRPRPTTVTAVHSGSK
# [19] = target: Calcium/calmodulin-dependent protein kinase type 1D (Homo sapiens) (UniProt Q8IU85); conditions: at 1 µM
# [20] = target: Calcium/calmodulin-dependent protein kinase type II subunit alpha (Homo sapiens) (UniProt Q9UQM7); conditions: at 0.1 µM;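 also: reported values are averages (mean inhibition of CAMK2A)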
# Sequence of Calcium/calmodulin-dependent protein kinase type II subunit alpha (Homo sapiens) (Q9UQM7 whole entry): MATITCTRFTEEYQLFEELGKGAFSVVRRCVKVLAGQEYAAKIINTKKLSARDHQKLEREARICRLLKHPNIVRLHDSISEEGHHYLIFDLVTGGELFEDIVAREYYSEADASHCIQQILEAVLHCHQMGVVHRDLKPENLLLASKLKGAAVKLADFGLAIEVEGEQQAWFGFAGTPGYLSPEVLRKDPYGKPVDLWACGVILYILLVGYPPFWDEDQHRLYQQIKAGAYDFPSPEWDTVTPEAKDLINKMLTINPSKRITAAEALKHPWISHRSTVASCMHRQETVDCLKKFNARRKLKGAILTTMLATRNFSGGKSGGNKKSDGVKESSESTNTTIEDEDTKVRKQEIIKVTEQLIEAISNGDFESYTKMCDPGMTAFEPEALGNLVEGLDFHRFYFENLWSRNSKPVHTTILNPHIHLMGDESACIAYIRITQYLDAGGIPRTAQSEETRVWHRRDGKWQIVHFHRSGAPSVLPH
# Sequence of Ribosomal protein S6 kinase alpha-6 (Homo sapiens) (Q9UK32 whole entry): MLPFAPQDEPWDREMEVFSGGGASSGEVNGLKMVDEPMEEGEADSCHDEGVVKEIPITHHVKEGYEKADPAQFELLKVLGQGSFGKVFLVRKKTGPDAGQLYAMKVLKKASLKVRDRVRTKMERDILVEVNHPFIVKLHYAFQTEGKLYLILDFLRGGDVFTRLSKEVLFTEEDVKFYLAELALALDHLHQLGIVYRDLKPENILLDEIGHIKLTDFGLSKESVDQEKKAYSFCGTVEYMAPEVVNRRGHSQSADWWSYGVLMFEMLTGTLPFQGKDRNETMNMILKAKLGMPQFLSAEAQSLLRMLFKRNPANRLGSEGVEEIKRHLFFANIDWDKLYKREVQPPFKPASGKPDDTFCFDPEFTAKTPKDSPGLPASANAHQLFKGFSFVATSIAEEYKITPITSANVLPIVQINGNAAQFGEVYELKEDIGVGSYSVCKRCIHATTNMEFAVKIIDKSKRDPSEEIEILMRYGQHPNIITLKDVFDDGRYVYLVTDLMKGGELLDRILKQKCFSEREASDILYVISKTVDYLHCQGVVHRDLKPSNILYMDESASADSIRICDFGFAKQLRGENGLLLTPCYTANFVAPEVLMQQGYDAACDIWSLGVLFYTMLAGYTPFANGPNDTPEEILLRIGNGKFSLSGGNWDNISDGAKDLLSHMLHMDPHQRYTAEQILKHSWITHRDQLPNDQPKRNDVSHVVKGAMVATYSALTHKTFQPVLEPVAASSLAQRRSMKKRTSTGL
compound,measurement,setting,value
COc1ccc2c(-c3ccnc(Nc4cccc(OC(F)(F)F)c4)n3)cnn2n1,inhibition,[1],3.03%
same,inhibition,[2],3.35%
same,inhibition,[3],2.06%
same,inhibition,[4],6.82%
same,inhibition,[5],9.02%
same,inhibition,[6],5.66%
same,inhibition,[7],4.44%
same,inhibition,[8],4.09%
same,inhibition,[9],7.03%
same,inhibition,[10],-7%
same,inhibition,[11],5.72%
same,inhibition,[12],6.86%
same,inhibition,[13],30.7%
same,inhibition,[14],-1.42%
same,inhibition,[15],3.33%
same,inhibition,[16],2.27%
same,inhibition,[17],3.88%
same,inhibition,[18],0.18%
same,inhibition,[19],2.77%
same,inhibition,[20],4.78%
Clc1ccc(-c2nn3ncccc3c2-c2ccnc(Nc3ccccc3)n2)cc1,inhibition,[1],1.59%
same,inhibition,[2],3.14%
same,inhibition,[3],1.09%
same,inhibition,[4],1.58%
same,inhibition,[5],0.53%
same,inhibition,[6],1.92%
same,inhibition,[7],-1.01%
same,inhibition,[8],0.45%
same,inhibition,[9],0.54%
same,inhibition,[10],1.86%
same,inhibition,[11],2.26%
same,inhibition,[12],0.79%
same,inhibition,[13],4.21%
same,inhibition,[14],0.06%
same,inhibition,[15],1.52%
same,inhibition,[16],-0.16%
same,inhibition,[17],-0.21%
same,inhibition,[18],2.4%
same,inhibition,[19],1.17%
same,inhibition,[20],0.95%
CCN1CCC(CC(=O)Nc2n[nH]c3nnc(-c4cccc(F)c4F)cc23)CC1,inhibition,[1],1.38%
same,inhibition,[2],0.53%
same,inhibition,[3],0.29%
same,inhibition,[4],-3.94%
same,inhibition,[5],1.93%
same,inhibition,[6],0.82%
same,inhibition,[7],4.18%
same,inhibition,[8],2.47%
same,inhibition,[9],3.36%
same,inhibition,[10],2.36%
same,inhibition,[11],5.17%
same,inhibition,[12],-1.66%
same,inhibition,[13],1.56%
same,inhibition,[14],-0.52%
same,inhibition,[15],3.84%
same,inhibition,[16],2.07%
same,inhibition,[17],-0.1%
same,inhibition,[18],1.6%
same,inhibition,[19],-1.42%
same,inhibition,[20],3.17%
FC(F)(F)c1cccc(-c2nn3ncccc3c2-c2ccnc(Nc3ccc4c(c3)OCCO4)n2)c1,inhibition,[1],2.56%
same,inhibition,[2],1.35%
same,inhibition,[3],1.1%
same,inhibition,[4],-3.49%
same,inhibition,[5],0.76%
same,inhibition,[6],5.14%
same,inhibition,[7],1.47%
same,inhibition,[8],1.41%
same,inhibition,[9],0.35%
same,inhibition,[10],0.93%
same,inhibition,[11],4.13%
same,inhibition,[12],1.51%
same,inhibition,[13],5.87%
same,inhibition,[14],3.69%
same,inhibition,[15],2.81%
same,inhibition,[16],2.37%
same,inhibition,[17],2.54%
same,inhibition,[18],-0.54%
same,inhibition,[19],1.75%
same,inhibition,[20],1.98%
